Source: PubChem (several laboratories)
An excerpt weighted towards active compounds, which were near 4% of everything screened.
UGM FP inh = Mtb UDP-galactopyranose mutase inhibition. purified UGM, fluorescence polarization probe displacement. inhibition, % at 10 µM. AID 504406. P9WIQ1. 320,000 tested, 0.06% active; in the data active means inhibition above about 10%, passing the limit was not always enough
Target sequence (P9WIQ1 whole entry, looked up): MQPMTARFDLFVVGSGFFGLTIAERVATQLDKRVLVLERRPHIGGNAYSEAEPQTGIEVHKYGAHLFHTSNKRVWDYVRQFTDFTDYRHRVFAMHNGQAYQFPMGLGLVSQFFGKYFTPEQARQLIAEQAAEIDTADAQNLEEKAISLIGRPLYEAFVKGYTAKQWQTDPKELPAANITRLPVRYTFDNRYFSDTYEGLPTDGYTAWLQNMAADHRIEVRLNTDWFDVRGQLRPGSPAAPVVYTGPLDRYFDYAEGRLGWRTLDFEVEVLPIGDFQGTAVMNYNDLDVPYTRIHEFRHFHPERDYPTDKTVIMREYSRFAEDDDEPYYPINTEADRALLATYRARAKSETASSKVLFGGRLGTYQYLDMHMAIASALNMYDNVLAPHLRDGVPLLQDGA
Rv3671c inh = inhibitors of M. tuberculosis serine protease Rv3671c | P9WHR9 | inhibition, % at 5.96 µM | 320,000 tested, 0.048% active; in the data active means inhibition above about 38%;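 further: extracellular domain of Rv3671c used as enzyme; 0% = enzyme with DMSO and 100% = no enzyme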
FBA Mtb inh = inhibits M. tuberculosis FBA enzyme. P9WQA3. purified M. tuberculosis FBA, fluorescence read-out. inhibition, % at 1 µM. AID 588726. 360,000 tested, 2.3% active; in the data active means inhibition above about 27%;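 further: 0% = vehicle and 100% = reference inhibitor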
RecA splice inh = inhibitors of M. tuberculosis RecA intein splicing | 290,000 tested, 0.75% active | inhibition, % (test concentration not listed) | cell-free RecA intein splicing, fluorescence | AID 2221 | P9WHJ3; in the data active means inhibition above about 30%;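 further: 0% = vehicle wells and 100% = reference inhibitor control wells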
Mtb betalactam = beta-lactam sensitization of Mtb H37Rv; 330,000 tested, 0.27% active; inhibition, % at 25 µM; M. tuberculosis H37Rv growth with meropenem, percent inhibition; AID 434955;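 further: growth measured after seven days incubation then overnight dye step; 0% = bacteria only wells and 100% = bacteria with antibiotic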
GDH-TPI counter = inhibits GDH-TPI coupling enzymes, artifact for Mtb FBA screen | inhibition, % at 4.8 µM | 360,000 tested, 1.2% active | GDH-TPI coupled enzyme counterscreen, NADH absorbance; in the data active means inhibition above about 30%;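 further: 0% = DMSO wells and 100% = wells lacking the enzyme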
GFP chromo cs = counter-screen GFP chromophore formation inhibition. shares compounds with RecA splice inh. cell-free GFP chromophore formation, fluorescence. EC50, µM. 2,100 tested, 83% active
* marks the source's active call; other numbers are inactive results. Unless noted, how the calls were made is not given here.

Results for O=c1[nH]c(Sc2ccc([N+](=O)[O-])cc2[N+](=O)[O-])nc2ccccc12 ?
UGM FP inh: 0.8; Rv3671c inh: -6.8; FBA Mtb inh: 0.8; RecA splice inh: 33.9*; Mtb betalactam: 98.6; GDH-TPI counter: 12.3; GFP chromo cs: 31.1*

How did CCN(CC)c1ccc2c(C)c(-c3ccc(N)cc3)c(=O)oc2c1 do in these assays?
UGM FP inh: -0.2; Rv3671c inh: 13.2; FBA Mtb inh: 22.9; RecA splice inh: -217.4; Mtb betalactam: 59.4; GDH-TPI counter: 20.6

What do the screens show for `COC(=O)COc1ccc2c(=O)c(Oc3ccccc3)c(C)oc2c1`?
UGM FP inh: -4.3; Rv3671c inh: -3.2; FBA Mtb inh: 0.1; RecA splice inh: -1.8; Mtb betalactam: 99.5; GDH-TPI counter: 9.6

What do the screens show for `CCn1cc(CCC(=O)NC2CCCC2)c2ccccc21`?
UGM FP inh: 1.0; Rv3671c inh: 8.5; FBA Mtb inh: 5.1; RecA splice inh: -0.9; Mtb betalactam: -3.3; GDH-TPI counter: 4.0

Results for Cc1cc(=O)oc2cc(OCC(=O)NC3CCCCC3)ccc12 ?
UGM FP inh: -1.0; Rv3671c inh: 6.4; FBA Mtb inh: 14.0; RecA splice inh: 1.0; Mtb betalactam: 5.1; GDH-TPI counter: 10.4

What do the screens show for `Cc1c(Cl)cccc1N=C1NC(=O)CS1`?
FBA Mtb inh: -1.7; GDH-TPI counter: -3.5

How did COc1cc([N+](=O)[O-])cc(/C=N/NC(=O)c2ccc(NC(=O)c3ccc(C)cc3)cc2)c1O do in these assays?
FBA Mtb inh: -5.5; RecA splice inh: 0.6; GDH-TPI counter: 2.8

How did CCCC(=O)N(C1CC(C)C(C#N)(C#N)C1(C#N)C#N)N(C)C (stereo unspecified) do in these assays?
UGM FP inh: -0.2; Rv3671c inh: 7.8; FBA Mtb inh: -1.6; RecA splice inh: 93.3*; Mtb betalactam: 6.5; GDH-TPI counter: -3.4; GFP chromo cs: 4.89*

What do the screens show for `COc1cccc(-c2cc(=O)[nH][nH]2)c1`?
UGM FP inh: 0.8; Rv3671c inh: -14.9; FBA Mtb inh: -1.1; RecA splice inh: 97.9*; Mtb betalactam: -2.6; GDH-TPI counter: 7.5; GFP chromo cs: 2.18*

What do the screens show for `C[C@@H]1CC=C[C@H]2[C@H]1C(=O)N(Cc1ccccc1)[C@H]2c1ccc(C(F)(F)F)cc1`?
UGM FP inh: -0.7; Rv3671c inh: -2.8; FBA Mtb inh: 2.4; RecA splice inh: 36.5*; Mtb betalactam: -8.9; GDH-TPI counter: 11.4; GFP chromo cs: >38

Results for NS(=O)(=O)c1cccc(NC(=O)c2cc(-c3cccs3)nc3ccccc23)c1 ?
UGM FP inh: 1.7; Rv3671c inh: -36.3; FBA Mtb inh: 25.8; Mtb betalactam: -3.9; GDH-TPI counter: 12.6

Results for Cc1ccc(OCCC(=O)N(CCC(C)C)c2c(N)n(Cc3ccccc3)c(=O)[nH]c2=O)cc1 ?
UGM FP inh: -0.9; Rv3671c inh: 1.1; FBA Mtb inh: -2.5; RecA splice inh: 0.7; Mtb betalactam: 0.8; GDH-TPI counter: -7.8

What do the screens show for `Cc1cc(C2C(C#N)=C(N)Oc3n[nH]c(C)c32)c(C)s1` (stereo unspecified)?
UGM FP inh: -0.1; Rv3671c inh: -0.8; FBA Mtb inh: -1.5; RecA splice inh: 80.8*; Mtb betalactam: 0.2; GDH-TPI counter: 3.8; GFP chromo cs: 36.5*

How did S=C1NCCC12C(=S)Nc1ccccc12 (stereo unspecified) do in these assays?
UGM FP inh: -1.6; Rv3671c inh: 2.1; FBA Mtb inh: -0.1; RecA splice inh: 37.2*; Mtb betalactam: -0.3; GDH-TPI counter: 9.0; GFP chromo cs: >38

What do the screens show for `O=C(Nc1nc2nccc(-c3ccccc3)n2n1)c1ccccc1`?
UGM FP inh: -3.3; Rv3671c inh: 4.1; FBA Mtb inh: 4.5; RecA splice inh: 3.9; Mtb betalactam: 4.0; GDH-TPI counter: 8.4

Results for COc1cc(/C=C/C(=O)c2ccc3c(c2)OCO3)cc(OC)c1OC ?
UGM FP inh: 0.3; Rv3671c inh: 6.8; FBA Mtb inh: 0.2; Mtb betalactam: 63.5; GDH-TPI counter: 10.0

How did CCC1(c2ccc(F)cc2)NC(=O)N(CC(=O)N2CCN(C(=O)c3ccco3)CC2)C1=O (stereo unspecified) do in these assays?
UGM FP inh: 1.3; Rv3671c inh: 0.3; FBA Mtb inh: -3.5; Mtb betalactam: -12.7; GDH-TPI counter: -4.4

Results for CC(C)(C)c1[nH]nc2c1C(Cc1ccccc1)C(C#N)=C(N)O2 (stereo unspecified) ?
UGM FP inh: 2.8; Rv3671c inh: 2.5; FBA Mtb inh: 0.6; RecA splice inh: 54.1*; Mtb betalactam: -7.3; GDH-TPI counter: 3.4; GFP chromo cs: 20.3*

Results for CC1CC(C)C(=NNC(N)=O)C(C(O)CC2CCC(=O)NC2=O)C1 (stereo unspecified) ?
FBA Mtb inh: 3.5; GDH-TPI counter: 0.9

How did O=C1C(=O)c2ccccc2C([O-])=C1[n+]1ccccc1 do in these assays?
UGM FP inh: -1.8; Rv3671c inh: -12.6; FBA Mtb inh: -3.8; RecA splice inh: 84.4*; Mtb betalactam: -2.5; GDH-TPI counter: 15.2; GFP chromo cs: 6.86*

What do the screens show for `COc1ccc(S(=O)(=O)NCCC(=O)N2CCCN(C)CC2)cc1`?
UGM FP inh: 1.2; Rv3671c inh: -9.1; FBA Mtb inh: 6.2; Mtb betalactam: 2.0; GDH-TPI counter: -11.0

What do the screens show for `CC/C=C(\NC(C)=O)c1ccccc1`?
UGM FP inh: -1.7; Rv3671c inh: 4.6; FBA Mtb inh: -0.6; Mtb betalactam: 3.9; GDH-TPI counter: 2.5

What do the screens show for `O=c1oc2cc(Oc3c([N+](=O)[O-])cc(C(F)(F)F)cc3[N+](=O)[O-])ccc2c2c1CCCC2`?
UGM FP inh: 3.1; Rv3671c inh: -2.7; FBA Mtb inh: active; RecA splice inh: 41.5*; Mtb betalactam: 85.1; GDH-TPI counter: 22.3; GFP chromo cs: 0.962*

Results for CCOc1cc(C(c2c(C)[nH][nH]c2=O)c2c(C)[nH][nH]c2=O)ccc1OS(=O)(=O)c1ccc(C)cc1 ?
UGM FP inh: 0.3; Rv3671c inh: -7.5; FBA Mtb inh: 1.4; RecA splice inh: 97.4*; Mtb betalactam: -0.9; GDH-TPI counter: -6.1; GFP chromo cs: 0.493*

How did CC(C)=CC(=O)Nc1cccc(S(=O)(=O)NC2=NCCCCC2)c1 do in these assays?
UGM FP inh: -0.6; Rv3671c inh: 3.8; FBA Mtb inh: -0.6; Mtb betalactam: 2.0; GDH-TPI counter: -4.0

Results for CC1Nc2ccccc2C(=O)N1NC(=O)c1ccc(Br)cc1 (stereo unspecified) ?
UGM FP inh: -3.6; Rv3671c inh: -5.8; FBA Mtb inh: 2.2; RecA splice inh: 1.7; Mtb betalactam: -0.9; GDH-TPI counter: -0.3

What do the screens show for `CN1CCN(c2ccc([N+](=O)[O-])c3no[n+]([O-])c23)CC1`?
UGM FP inh: 1.9; Rv3671c inh: -35.2; FBA Mtb inh: -10.4; RecA splice inh: 86.0*; Mtb betalactam: 98.8; GDH-TPI counter: -2.0; GFP chromo cs: >38
